The values below come from the supplement of paper PMC10849652.

About 7,900 targets were measured; listed, in parts, are those with a hit and a random draw of the rest. About 0.6% of all pairs of compound and target were hits. Unmarked numbers belong to inactive results.

Chain of UniProt O95319 (O95319 whole entry, looked up): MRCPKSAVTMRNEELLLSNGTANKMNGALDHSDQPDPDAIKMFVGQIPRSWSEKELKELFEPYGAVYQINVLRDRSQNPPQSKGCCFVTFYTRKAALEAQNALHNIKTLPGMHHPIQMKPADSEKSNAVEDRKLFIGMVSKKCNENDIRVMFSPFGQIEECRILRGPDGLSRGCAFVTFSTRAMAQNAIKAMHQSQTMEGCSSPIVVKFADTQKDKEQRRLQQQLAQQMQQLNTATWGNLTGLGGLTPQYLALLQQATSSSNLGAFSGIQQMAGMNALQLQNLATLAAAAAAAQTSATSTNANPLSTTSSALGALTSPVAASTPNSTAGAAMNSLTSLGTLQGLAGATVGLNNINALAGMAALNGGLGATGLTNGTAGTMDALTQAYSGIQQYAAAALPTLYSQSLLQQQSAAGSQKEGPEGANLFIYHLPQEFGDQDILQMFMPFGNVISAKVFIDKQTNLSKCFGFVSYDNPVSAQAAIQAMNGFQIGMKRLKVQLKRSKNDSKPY
Chain of UniProt P68400 (P68400 whole entry, looked up): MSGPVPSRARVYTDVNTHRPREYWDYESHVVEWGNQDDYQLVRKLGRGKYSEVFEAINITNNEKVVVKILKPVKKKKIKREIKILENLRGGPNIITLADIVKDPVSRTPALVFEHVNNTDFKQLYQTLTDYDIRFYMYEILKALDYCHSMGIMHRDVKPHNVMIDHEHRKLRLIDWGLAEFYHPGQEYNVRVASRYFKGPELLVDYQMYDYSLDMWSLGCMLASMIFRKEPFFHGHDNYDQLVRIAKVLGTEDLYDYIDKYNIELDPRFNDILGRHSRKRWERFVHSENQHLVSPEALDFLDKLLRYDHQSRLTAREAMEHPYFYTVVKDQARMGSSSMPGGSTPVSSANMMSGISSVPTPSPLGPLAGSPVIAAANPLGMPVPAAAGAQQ
Chain of UniProt Q8NHZ8 (Q8NHZ8 whole entry, looked up): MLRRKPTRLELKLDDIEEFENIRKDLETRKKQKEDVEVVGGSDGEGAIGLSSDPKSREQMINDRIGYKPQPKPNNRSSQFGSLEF
Chain of UniProt P14635 (P14635 whole entry, looked up): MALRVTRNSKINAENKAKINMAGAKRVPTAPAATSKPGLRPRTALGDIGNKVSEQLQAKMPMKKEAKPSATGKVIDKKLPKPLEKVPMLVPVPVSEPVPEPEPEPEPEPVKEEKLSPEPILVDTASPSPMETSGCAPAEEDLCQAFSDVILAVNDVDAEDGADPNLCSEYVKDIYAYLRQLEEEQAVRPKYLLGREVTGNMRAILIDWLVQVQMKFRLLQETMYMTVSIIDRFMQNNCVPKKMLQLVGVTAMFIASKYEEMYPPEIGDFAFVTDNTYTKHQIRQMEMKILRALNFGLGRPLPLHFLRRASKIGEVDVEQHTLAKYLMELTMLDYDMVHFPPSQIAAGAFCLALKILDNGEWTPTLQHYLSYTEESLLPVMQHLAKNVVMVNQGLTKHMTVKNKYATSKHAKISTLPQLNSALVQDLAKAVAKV
Chain of UniProt Q9Y5P4 (Q9Y5P4 whole entry, looked up): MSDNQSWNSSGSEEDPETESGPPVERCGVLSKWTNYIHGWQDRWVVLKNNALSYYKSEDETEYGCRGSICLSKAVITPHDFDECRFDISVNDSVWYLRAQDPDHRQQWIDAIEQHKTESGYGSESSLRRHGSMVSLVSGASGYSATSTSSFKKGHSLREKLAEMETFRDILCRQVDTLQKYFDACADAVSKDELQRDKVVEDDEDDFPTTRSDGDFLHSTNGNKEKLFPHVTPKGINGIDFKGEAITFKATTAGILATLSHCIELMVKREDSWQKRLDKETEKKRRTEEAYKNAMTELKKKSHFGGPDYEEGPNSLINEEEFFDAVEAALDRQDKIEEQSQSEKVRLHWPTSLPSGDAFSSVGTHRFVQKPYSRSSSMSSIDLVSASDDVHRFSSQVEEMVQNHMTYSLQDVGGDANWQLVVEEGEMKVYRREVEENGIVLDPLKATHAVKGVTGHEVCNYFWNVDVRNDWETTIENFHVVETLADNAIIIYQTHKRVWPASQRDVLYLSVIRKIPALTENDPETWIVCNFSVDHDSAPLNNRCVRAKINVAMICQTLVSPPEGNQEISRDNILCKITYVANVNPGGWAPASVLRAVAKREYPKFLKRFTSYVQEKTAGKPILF
Chain of UniProt Q9Y3X0 (Q9Y3X0 whole entry, looked up): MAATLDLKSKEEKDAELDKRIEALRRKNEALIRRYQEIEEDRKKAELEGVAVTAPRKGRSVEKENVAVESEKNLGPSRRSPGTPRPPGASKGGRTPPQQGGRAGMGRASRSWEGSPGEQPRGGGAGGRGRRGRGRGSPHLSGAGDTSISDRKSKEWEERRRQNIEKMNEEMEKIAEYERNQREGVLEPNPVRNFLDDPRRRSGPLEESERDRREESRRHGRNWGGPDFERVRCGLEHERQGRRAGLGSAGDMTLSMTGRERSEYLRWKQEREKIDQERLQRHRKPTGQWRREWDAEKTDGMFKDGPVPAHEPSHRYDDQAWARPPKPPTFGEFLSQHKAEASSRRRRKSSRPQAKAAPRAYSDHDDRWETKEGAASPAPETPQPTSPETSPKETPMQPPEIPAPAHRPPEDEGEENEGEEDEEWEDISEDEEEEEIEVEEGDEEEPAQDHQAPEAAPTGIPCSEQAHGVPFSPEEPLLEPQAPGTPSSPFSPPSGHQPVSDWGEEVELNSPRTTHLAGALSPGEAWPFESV
Chain of UniProt Q8IWY9 (Q8IWY9 whole entry, looked up): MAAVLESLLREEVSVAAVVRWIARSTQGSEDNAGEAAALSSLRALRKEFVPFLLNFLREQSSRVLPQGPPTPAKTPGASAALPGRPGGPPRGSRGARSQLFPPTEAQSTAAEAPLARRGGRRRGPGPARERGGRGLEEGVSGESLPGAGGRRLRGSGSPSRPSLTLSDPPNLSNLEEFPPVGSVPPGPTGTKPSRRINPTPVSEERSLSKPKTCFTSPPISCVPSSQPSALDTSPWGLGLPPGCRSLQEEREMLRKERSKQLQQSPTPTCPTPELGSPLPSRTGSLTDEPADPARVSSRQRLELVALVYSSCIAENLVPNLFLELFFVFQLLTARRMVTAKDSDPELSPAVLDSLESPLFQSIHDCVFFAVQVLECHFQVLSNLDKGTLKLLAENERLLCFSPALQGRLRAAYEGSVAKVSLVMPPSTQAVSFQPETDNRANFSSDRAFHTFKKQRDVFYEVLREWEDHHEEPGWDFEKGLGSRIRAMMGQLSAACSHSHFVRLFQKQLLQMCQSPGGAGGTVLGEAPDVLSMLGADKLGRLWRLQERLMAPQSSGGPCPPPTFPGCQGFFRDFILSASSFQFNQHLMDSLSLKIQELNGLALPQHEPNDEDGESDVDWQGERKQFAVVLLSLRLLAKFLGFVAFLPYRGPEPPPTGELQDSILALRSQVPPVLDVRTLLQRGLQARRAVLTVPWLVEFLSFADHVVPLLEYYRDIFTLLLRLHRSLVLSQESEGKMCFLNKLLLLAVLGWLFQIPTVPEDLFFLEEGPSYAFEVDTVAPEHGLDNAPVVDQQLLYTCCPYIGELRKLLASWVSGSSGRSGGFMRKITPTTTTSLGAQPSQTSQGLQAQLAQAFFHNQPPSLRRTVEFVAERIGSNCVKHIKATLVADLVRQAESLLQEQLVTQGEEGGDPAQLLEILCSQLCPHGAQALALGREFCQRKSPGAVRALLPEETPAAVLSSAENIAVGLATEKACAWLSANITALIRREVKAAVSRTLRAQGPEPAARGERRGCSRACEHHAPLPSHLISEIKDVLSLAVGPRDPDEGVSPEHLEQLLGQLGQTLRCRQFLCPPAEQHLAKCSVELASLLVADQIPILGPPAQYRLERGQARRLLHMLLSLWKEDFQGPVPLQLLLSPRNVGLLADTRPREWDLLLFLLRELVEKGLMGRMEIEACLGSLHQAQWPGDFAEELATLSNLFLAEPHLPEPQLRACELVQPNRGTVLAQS
Chain of UniProt P16152 (P16152 whole entry, looked up): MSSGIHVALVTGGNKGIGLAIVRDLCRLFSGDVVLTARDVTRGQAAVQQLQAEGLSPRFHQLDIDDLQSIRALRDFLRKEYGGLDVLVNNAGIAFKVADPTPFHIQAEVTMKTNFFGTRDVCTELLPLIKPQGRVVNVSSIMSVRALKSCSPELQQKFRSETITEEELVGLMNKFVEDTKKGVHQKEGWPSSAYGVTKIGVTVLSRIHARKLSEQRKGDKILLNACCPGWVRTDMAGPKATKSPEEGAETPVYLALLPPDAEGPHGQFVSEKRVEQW
Chain of UniProt P45973 (P45973 whole entry, looked up): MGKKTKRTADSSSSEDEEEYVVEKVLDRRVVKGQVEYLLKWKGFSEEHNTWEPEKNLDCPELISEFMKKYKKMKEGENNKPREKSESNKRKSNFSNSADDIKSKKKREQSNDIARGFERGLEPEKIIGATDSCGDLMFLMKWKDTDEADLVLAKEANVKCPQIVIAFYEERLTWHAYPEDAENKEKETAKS
Chain of UniProt Q99439 (Q99439 whole entry, looked up): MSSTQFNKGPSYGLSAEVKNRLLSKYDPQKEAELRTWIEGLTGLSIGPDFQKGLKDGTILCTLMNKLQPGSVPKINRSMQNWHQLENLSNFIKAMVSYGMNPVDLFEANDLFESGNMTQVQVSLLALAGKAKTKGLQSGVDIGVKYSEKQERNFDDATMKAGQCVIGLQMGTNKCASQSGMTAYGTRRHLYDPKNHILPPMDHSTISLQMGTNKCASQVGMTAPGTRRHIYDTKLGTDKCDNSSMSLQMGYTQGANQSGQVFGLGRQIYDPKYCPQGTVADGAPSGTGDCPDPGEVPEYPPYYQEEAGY
Chain of UniProt Q5T6V5 (Q5T6V5 whole entry, looked up): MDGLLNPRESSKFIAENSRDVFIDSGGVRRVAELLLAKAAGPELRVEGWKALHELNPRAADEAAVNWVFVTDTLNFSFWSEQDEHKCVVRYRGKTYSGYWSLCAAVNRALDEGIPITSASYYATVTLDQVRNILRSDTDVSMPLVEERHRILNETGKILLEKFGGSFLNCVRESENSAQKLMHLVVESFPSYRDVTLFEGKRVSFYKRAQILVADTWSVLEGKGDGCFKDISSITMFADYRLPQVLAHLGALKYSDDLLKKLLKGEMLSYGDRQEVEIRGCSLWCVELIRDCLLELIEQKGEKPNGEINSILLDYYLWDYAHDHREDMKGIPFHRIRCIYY

Compound in the first experiment: Cc1ccc(-n2nc(C(C)(C)C)cc2NC(=O)Nc2ccc(OCCN3CCOCC3)c3ccccc23)cc1 [doramapimod]
The experiment is described as follows: log2 fold change, soluble protein after heating vs DMSO (PISA); higher = thermal stabilisation; K562 cells, 10 uM, 30 min; active = over 0.2 and 3.5 SD of the protein, either way, in both replicates (recomputed). Put shortly:
(§1)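 K562 cells at 2×10^6 cells/mL were treated for 30 min with 10 μM compound, and aliquots were heated for 3 min over 48°C-58°C before pooling. Extraction used PBS with 0.5% NP-40 at 4°C, and soluble protein was the supernatant after 21,000xg for 90 min, measured by TMTpro 16plex LC-MS/MS with channel sums equalised. Thermal stability values, relative to control samples and from duplicates, are log2 fold changes.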
Consider CHP1 (UniProt Q99653), for which the log2 fold change was -0.021.
On the same count and under the same terms, under CES2 isoform 4 (UniProt O00748) stands 0.144.
Same read-out and setting: under CPT2 (UniProt P23786) stands -0.019; under CNN2 (UniProt Q99439), 0.007; under CBX5 (UniProt P45973), -0.045.
The same measure, in the same setting: then CNOT4 isoform 6 (UniProt O95628), with -0.02; and CD55 isoform 7 (UniProt P08174), with 0.02.
For the target CPT1A (UniProt P50416), the log2 fold change was 0.012.
Consider CD81 (UniProt P60033), for which the log2 fold change was -0.025.
On to CRK (UniProt P46108), for which the log2 fold change is 0.01.
Still for that read-out and setting: under CSK (UniProt P41240) stands 0.003; under CELF2 isoform 3 (UniProt O95319), 0.05; under CDK5RAP3 isoform 4 (UniProt Q96JB5), -0.033.
Regarding CSNK2A2 (UniProt P19784), the log2 fold change was 0.007.
Consider CCZ1 (UniProt P86791), for which the log2 fold change was -0.036.
Still for that read-out and setting: under CBR1 (UniProt P16152) stands 0.003.
The same measure, in the same setting: then CHAMP1 (UniProt Q96JM3), with -0.003; and CHMP4C (UniProt Q96CF2), with -0.046; and CBS (UniProt P35520), with -0.076.
Same read-out and setting: under COX15 (UniProt Q7KZN9) stands -0.023; under CDAN1 (UniProt Q8IWY9), 0.034.
Consider CDC26 (UniProt Q8NHZ8), for which the log2 fold change was -0.017.
As for COPS3 (UniProt Q9UNS2), the log2 fold change is -0.015.
The same measure, in the same setting: under CALCOCO2 isoform 4 (UniProt Q13137) stands -0.002.
The same measure, in the same setting: under CASP10 isoform 4 (UniProt Q92851) stands 0.028; under C9orf72 (UniProt Q96LT7), 0.01; under CSNK2A1 (UniProt P68400), -0.022.
The same measure, in the same setting: under CCNB1 (UniProt P14635) stands -0.011; under CHCHD1 (UniProt Q96BP2), -0.087; under CERT isoform 3 (UniProt Q9Y5P4), 0.192.
As to CCDC9 (UniProt Q9Y3X0), the log2 fold change is -0.008.
Turning to CAMKK2 (UniProt Q96RR4), the log2 fold change is 0.086.
Still for that read-out and setting: then COMT (UniProt P21964), with 0.
With CCNK isoform 4 (UniProt O75909), the log2 fold change was 0.157.
Same read-out and setting: then CDC42BPA isoform 6 (UniProt Q5VT25), with 0.071.
Regarding C9orf64 (UniProt Q5T6V5), the log2 fold change was -0.005.

Compound in another experiment: Cc1ccc(C(=O)N(CCCN)[C@@H](c2nc3cc(Cl)ccc3c(=O)n2Cc2ccccc2)C(C)C)cc1 [ispinesib]
The experiment is described as above. Put shortly:
as §1
As for CHP1 (UniProt Q99653), the log2 fold change is 0.25.
For the target CES2 isoform 4 (UniProt O00748), the log2 fold change is -0.047.
Still for that read-out and setting: under CPT2 (UniProt P23786) stands -0.306.
On the same count and under the same terms, then CNN2 (UniProt Q99439), with -0.059; and CBX5 (UniProt P45973), with 0.092.
Take CNOT4 isoform 6 (UniProt O95628): the log2 fold change is 0.066.
On the same count and under the same terms, then CD55 isoform 7 (UniProt P08174), with 0.132; and CPT1A (UniProt P50416), with 0.322.
For the target CD81 (UniProt P60033), the log2 fold change is 0.207.
On to CRK (UniProt P46108), for which the log2 fold change is -0.004.
Same read-out and setting: then CSK (UniProt P41240), with -0.028; and CELF2 isoform 3 (UniProt O95319), with -0.066.
On the same count and under the same terms, under CDK5RAP3 isoform 4 (UniProt Q96JB5) stands -0.036.
Same read-out and setting: then CSNK2A2 (UniProt P19784), with 0.084; and CCZ1 (UniProt P86791), with -0.162.
On to CBR1 (UniProt P16152), for which the log2 fold change is 0.194.
For CHAMP1 (UniProt Q96JM3), the log2 fold change was -0.185.
On the same count and under the same terms, then CHMP4C (UniProt Q96CF2), with -0.079; and CBS (UniProt P35520), with -0.019.
Regarding COX15 (UniProt Q7KZN9), the log2 fold change was -0.016.
Consider CDAN1 (UniProt Q8IWY9), for which the log2 fold change was -0.02.
Consider CDC26 (UniProt Q8NHZ8), for which the log2 fold change was 0.406.
Consider COPS3 (UniProt Q9UNS2), for which the log2 fold change was 0.024.
Take CALCOCO2 isoform 4 (UniProt Q13137): the log2 fold change is -0.262.
Still for that read-out and setting: under CASP10 isoform 4 (UniProt Q92851) stands -0.075; under C9orf72 (UniProt Q96LT7), 0.04; under CSNK2A1 (UniProt P68400), 0.029.
On the same count and under the same terms, then CCNB1 (UniProt P14635), with 0.043.
On the same count and under the same terms, under CHCHD1 (UniProt Q96BP2) stands 0.06; under CERT isoform 3 (UniProt Q9Y5P4), 0.109.
As for CCDC9 (UniProt Q9Y3X0), the log2 fold change is -0.215.
The same measure, in the same setting: under CAMKK2 (UniProt Q96RR4) stands -0.204; under COMT (UniProt P21964), 0.235 (active); under CCNK isoform 4 (UniProt O75909), 0.03.
Still for that read-out and setting: under CDC42BPA isoform 6 (UniProt Q5VT25) stands -0.049; under C9orf64 (UniProt Q5T6V5), -0.207.
